Screening results: PubChem, Broad Institute
aSyn UTR act = Activators via SNCA 5'UTR binding, MLPCN. activity score, % (tested at 7.5 µM), hits read low. alpha-synuclein 5'UTR reporter, activators screen. 300,000 compounds, 7.1% hits; in the data active = activity score below about -60%
A number is an active result; – = inactive. Only a sample is shown.

SMILES	aSyn UTR act
O=C(Nc1ccc(Cl)c(Cl)c1)c1ccncc1	-149
CCOc1ccc(/C=N/NC(=O)c2ccccc2NC(=O)c2ccc(OC)cc2)cc1	-71
CN1CCN(C2=C(Cl)C(=O)N(CCc3ccccc3)C2=O)CC1	-112
CC1=NN(C(N)=S)C(=O)C1N=Nc1cccc(Cl)c1 (stereo not given)	-86.0
COc1ccc(S(=O)(=O)/N=C2\C=C(Nc3ccc(O)cc3)C(=O)c3ccccc32)cc1	–
NC(=O)c1c(NC(=O)c2cccnc2)sc2c1CCCCC2	-177
COC(=O)C1=C(N)Oc2cc(N(C)C)ccc2C1c1ccccc1OC (stereo not given)	–
CN(C)c1ccc(/C=N/c2cc(-c3ccccc3)nn2-c2ccccc2)cc1	-133
Cc1cc(-c2nnc3n2N=C(c2ccc(F)cc2)CS3)n[nH]1	-77
Oc1ccc(N=C/C=C/c2ccc(Br)cc2)cc1-c1nc2ccccc2s1	-107
CCOC(=O)c1ccc(NC(=S)Nc2ccccc2)cc1	-147
COc1ccc(-c2nnc(-c3cccnc3)o2)cc1	-111.5
COc1cc(/C=N/NC(=O)CN2CCCCC2)ccc1OCc1ccccc1	-137
O=C(/C=C/c1ccco1)Nc1cccnc1Cl	-130.3
CCC/C(=N\NC(=O)c1csc(C)c1C)c1cccs1	-108.9
Cc1ccc(SSc2cc(C)ccc2N)c(N)c1	-202.9
Cc1ccc2nc(SCc3nc4ccccc4c(=O)[nH]3)[nH]c2c1	-139.5
CCc1ccc(NC(=O)CSc2nncn2-c2cccnc2)cc1	-119.2
O=C(c1ccccc1)N1C(=O)C(c2ccccc2)Oc2ccccc21 (stereo not given)	–
CC(C)(C)C(=O)c1sc(Nc2ccccc2)nc1N	-179.5
CCCN(CC(=O)Nc1cc(Cl)ccc1Cl)C(=O)/C=C/c1ccco1	-67.7
O=C1C(=O)N(c2ccccc2)C(c2ccccc2[N+](=O)[O-])/C1=C(\O)c1ccccc1 (stereo not given)	-93.2
CN(C)c1ccc(/C=N/NC(=O)c2cc(-c3ccc4c(c3)OCO4)n[nH]2)cc1	-137.0
CCC(=O)Nc1ccc(NC(=O)c2ccccn2)cn1	-88
Cc1cc(C)c(OCC(=O)Nc2cc(C(=O)O)cc(C(=O)O)c2)cc1C	-129
SMILES	aSyn UTR act
O=C(COc1ccccc1)Nc1cccc(-c2nnc(-c3ccccc3)o2)c1	-64.3
CC(C)(C)N(Cc1ccccc1)C(=O)CN1C(=O)c2ccccc2C1=O	-96.9
CCc1nnc(NC(=O)C23CC4CC(CC(C4)C2)C3)s1	-253
Cc1ccc(C(=O)/C=C/c2ccc3c(c2)OCCO3)c(O)c1	-181.1
O=C(Nc1cnccn1)Nc1ccc(Cl)cc1Cl	-62
CC(=O)c1ccc(NC(=O)C(C)Sc2nnc(C3CCCCC3)o2)cc1 (stereo not given)	-128
N=C1CCCN1CC(=O)c1ccc(Br)cc1	-87.5
Cc1ccc(SCc2nc3ccccc3[nH]2)cc1	-128
CC(=C/c1ccccc1)/C=N/NC(=O)c1cnccn1	-190
O=C(Nc1ccc(CN2CCCCC2)cc1)c1sc2ccccc2c1Cl	-159
N#CC1=C(SCC(=O)c2ccccc2)NC2=C(C(=O)CCC2)C1c1ccco1 (stereo not given)	-305.3
C=CCc1ccc(OCC(O)COCC)c(OC)c1 (stereo not given)	-76.3
Cc1cc(Cl)ccc1OCCCC(=O)N1CCOCC1	-95
CCOc1ncccc1C(=O)OCC(=O)c1cc(C)n(Cc2ccco2)c1C	-115
COc1ccc2cc1Oc1ccc(cc1)CC1c3c(cc(OC)c4c3Oc3cc5c(cc3O4)CCNC5C2)CCN1C (stereo not given)	–
CCCCCCCCOC(=O)c1c(CSC(=N)N)n(C)c2cc(Br)c(OC(C)=O)cc12	–
O=C(c1c(Cl)nc2sccn12)N(C(=O)c1c(Cl)nc2sccn12)c1ccc(Cl)cn1	-196
COc1ccc(-c2nnc(SC(C)C(=O)Nc3cccc(Cl)c3)o2)cc1 (stereo not given)	-160.4
CCOC(=O)c1ccc(-c2ccc(CO)o2)cc1	-132
C=CCn1cccc(C(=O)Nc2ccc(OC)cc2)c1=O	-97
CCSc1nsc(NC(=O)Nc2cccc(OC)c2)n1	-140
S=C(N/N=C/c1ccc2ncccc2c1)Nc1ccccc1	–
COc1ccc(NC(=O)CSc2nc(N)c(C(=O)Nc3ccc(N(C)C)cc3)s2)cc1	-66
CCCC(=O)Nc1sc(C(=O)Nc2cccc(N)c2)c(C)c1C(=O)OC	-84
CC(=O)c1ccc(NC(=O)COC(=O)c2ccccc2N=Nc2ccc(N(C)C)cc2)cc1	-101
SMILES	aSyn UTR act
COc1cc([C@@H]2c3cc4c(cc3[C@@H](NC3CCN(Cc5ccccc5)CC3)[C@H]3COC(=O)[C@H]23)OCO4)cc(OC)c1O	–
Cc1csc(NC(=O)c2ccc(N3CCCC3=O)cc2)n1	–
COc1ccc(-c2cc(C(=O)Nc3cccc(Cl)c3)no2)cc1	-265.6
COc1cccc(-c2cc(C(=O)NC3CCCCC3)no2)c1	-202
NC(=O)c1cc2c3ccccc3ccn2c1-c1ccccc1	–
c1ccc2c(c1)oc1c(Nc3ccc4c(c3)OCCO4)ncnc12	-141.8
COc1ccc(N=Cc2oc3ccc4ccccc4c3c2O)cc1	-223
O=C(Cc1ccccc1)N/N=C/c1cc(Br)c(Br)o1	-67.6
CC(=O)Nc1ccc(S(=O)(=O)N(Cc2cccnc2)Cc2cc3ccc(C)cc3[nH]c2=O)cc1	–
COc1ccccc1OCc1ccc(C(=O)Nc2ccccc2F)cc1	-75
C/C(Cl)=C\Cn1c(O)c(N=NC(N)=S)c2cc(Br)ccc21	–
Fc1cc(Br)ccc1NC(=S)NCCc1ccccc1	-118.6
Cc1cc(C)cc(NC(=O)CSc2nnc(-c3ccccc3Br)o2)c1	-67
COc1cccc(/C=N/Nc2nn3cnnc3c3ccccc23)c1	-62
Cc1c(Cl)cccc1Nc1nc(N)nc(CSc2ncccn2)n1	-77
Cc1[nH]nc2nc(SCC(=O)NC3CCCCC3)n(-c3ccc(Br)cc3)c(=N)c12	–
O=C(CSc1ccc(-c2ccccn2)nn1)N1CCCCC1	-66
Cc1ccc(CSCC(=O)Nc2ccccc2F)cc1	-81
c1ccc(Cn2c(Sc3nnnn3-c3ccccc3)nnc2-c2ccccc2)cc1	-74
COc1ccc(Nc2nc3ccc(OC)cc3s2)cc1	-120
CCCNC(=O)CCn1nc(-c2ccc(Cl)cc2)c2ccccc2c1=O	–
CCOc1ccc(Nc2oc(-c3ccc(Cl)cc3)nc2C#N)cc1	-139.4
CCCCOC(=O)CSc1nc2c(cc1C#N)C(=O)CC(C)(C)C2	-133
COc1ccc2c(c1)C(=O)/C(=C/C=C/c1ccccc1)CC2	-115
Nc1ccccc1-c1nnc(SCc2ccccc2Cl)[nH]c1=O	-68.9
SMILES	aSyn UTR act
Cc1ccc2nc(-c3ccc(N4C(=O)CC(N5CCN(CCO)CC5)C4=O)cc3)sc2c1 (stereo not given)	-87
CC(Sc1ccccn1)C(=O)Nc1ccccc1 (stereo not given)	-208
Cn1c(SCc2ccccc2Cl)nc2ccccc21	-190
CCOC(=O)c1ccc(NC(=O)c2cnccn2)cc1	-67
Cc1cc(NC(=O)CSc2cn(CCNC(=O)c3ccc(Cl)cc3)c3ccccc23)no1	-90
COC(=O)c1sccc1-c1ccc(C(=O)Nc2cccc(Cl)c2)o1	-124.9
COc1ccc2sc(NC(C)=O)nc2c1	-119
CCCn1c(SCc2nc3ccccc3s2)n[nH]c1=O	-165
Cc1cc2nc(C3CCN(Cc4nnnn4Cc4ccccc4)CC3)[nH]c2cc1C	–
O=C(Nc1ccc(-n2ccc(C(F)(F)F)n2)cc1)c1cccs1	-176
CC(=O)Nc1ccc(Nc2ncnc3c2cnn3-c2ccccc2)cc1	-110
